From PubChem BioAssay AID686928 (Broad Institute, 2013)
Results with a measured potency or affinity are listed apart. Active and inactive are the calls of the source. How the calls were made is not given here.

Test: HeLa cell cytotoxicity, dose response, cytotoxicity control, 24 h, plate reader, dry powder (AID 686928)
Details: series mostly up to 80 µM
In the case of O=c1ncn(-c2ccccc2)c2ccccc12, the outcome is reported as “inactive”.
In the case of O=c1ncn(-c2ccc(Cl)c(Cl)c2)c2ccccc12, the outcome is reported as “inactive”.
In the case of O=C(Nc1nnc(-c2ccccc2Cl)o1)C1CCCCC1, the outcome is reported as “inactive”.
For O=C1C(=O)N(Cc2ccccc2Cl)c2ccccc21, the outcome was “inactive”.
With COC(=O)c1ccccc1Nc1cccc(Cl)c1 the outcome was “inactive”.
With COc1ccc2cc3c(NC(=O)c4ccco4)nn(C)c3nc2c1 the outcome was “inactive”.
In the case of NC(=O)c1ccccc1Nc1ccccc1, the outcome is reported as “inactive”.
For COc1ccc2c(=O)ncn(-c3cccc(Cl)c3)c2c1, the outcome was “inactive”.
In the case of Cc1ccc2cc3c(NC(=O)Cc4ccco4)nn(C)c3nc2c1, the outcome is reported as “inactive”.
For O=C(Cc1ccc(-c2ccccc2)cc1)NC1CNC1, the outcome was “inactive”.
For O=c1ncn(-c2cccc(F)c2)c2ccccc12, the outcome was “inactive”.
In the case of O=C(CC1CCCCC1)Nc1nnc(-c2ccc3c(c2)CCCC3)o1, the outcome is reported as “inactive”.
In the case of O=c1ncn(-c2cccc(Cl)c2)c2ccccc12, the outcome is reported as “inactive”.
For O=C(Nc1nnc(-c2cccnc2)o1)C1CCCCC1, the outcome was “inactive”.
In the case of CN1CCC(C(=O)Nc2nnc(-c3ccc4c(c3)OCCO4)o2)CC1, the outcome is reported as “inactive”.
